What all share (test): NCI-60 one-dose screen, 48 h (100 = growth as untreated, 0 = no growth, -100 = all killed)
Settings in all cases: 10 µM

The test system of experiment [1] is NCI-H23 lung.
The subject of experiment [2] is NCI-H226 lung.
Experiment [3] concerns NCI-H322M lung.
The test system of experiment [4] is HOP-62 NSCLC.
Experiment [5] relates to NCI-H460 lung.
Experiment [6] deals with NCI-H522 lung.
Experiment [7] deals with A549/ATCC NSCLC.
Experiment [8] relates to 786-0 renal.
For experiment [9], the system named is COLO 205 colon.
Experiment [10] concerns DU-145 prostate.
In experiment [11] the test system is K-562 leukemia.
Experiment [12] has as its system MALME-3M melanoma.
The subject of experiment [13] is MDA-MB-231 breast.
Experiment [14] relates to SF-268 CNS.
The test system of experiment [15] is SF-295 CNS.
In experiment [16] the test system is SF-539 CNS.
Experiment [17] deals with UACC-257 melanoma.
The test system of experiment [18] is M14 melanoma.
The test system of experiment [19] is HCT-15 colon.
Experiment [20] concerns RXF 393 renal.

Here are results for eight compounds from PubChem BioAssay (NCI).

Compounds without any hit were thinned out: in the full panel of roughly 83,000, 20% have a hit.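 Cells were grown in 96-well plates and exposed to the test compound at a single concentration for 48 hours; results are reported as percent growth, with values below 10 considered active.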 Values without a mark were called inactive. Active and inactive are the calls of the source.

`CCN(CCCCCCCCCCN1CC(=O)N(CCCCCCCCCCN(CC)Cc2ccccc2OC)CC1=O)Cc1ccccc1OC`: the growth is -26.1% (active) in [1]; -2.55% (active) in experiment [2]; 18.4% in [3]; -71.6% (active) in [4]; -93.3% (active) in [5]; -74% (active) in experiment [6]. Also, the growth in [7] was -48.8% (active); in experiment [8], -72.5% (active); in experiment [9], -91.6% (active); in experiment [10], -52.9% (active); in experiment [11], -58.2% (active); in [12], -83.6% (active). In addition, the growth in experiment [13] was -66.3% (active); in experiment [14], 4.39% (active); in experiment [15], -76.7% (active); in [16] it was -93.2% (active); in experiment [17] it was -86.9% (active); in [18] it was -90.2% (active). Further, the growth in experiment [19] is -17% (active).
As for `O=C(Nc1nc2ccc(F)cc2s1)c1cc(-c2ccc(F)cc2)n2nc(-c3ccccc3)cc2n1`, the growth in experiment [1] is 79.7%; in [2] it was 105%; in experiment [3], 111%; in [4], 64.1%; in [5], 59.5%; in [6], 98.9%. For the same compound, the growth in experiment [7] was 92.1%; in experiment [8] it was 101%; in experiment [9] it was 96.4%; in [10] it was 87%; in experiment [11], 99.9%; in [12], -1.39% (active). Also, the growth is 83.5% in [13]; 104% in experiment [20]; 94.8% in experiment [15]; 93.6% in experiment [16]; 59.2% in [17]; 81% in experiment [18]. For the same compound, the growth in [19] is 90.8%.
With `CC12O[C@H](C[C@@H](OC(=O)c3ccccc3)[C@H]1O)n1c3ccccc3c3c4c(c5c6ccccc6n2c5c31)C(=O)NC4=O`, the growth is 56.9% in experiment [1]; 32.3% in [2]; 83.1% in experiment [3]; 33.4% in [4]; 79.6% in experiment [5]; 66.7% in experiment [6]. The growth is 50.9% in experiment [7]; 78.7% in [8]; 46.8% in experiment [9]; 58.2% in [10]; 71% in [11]; 46.4% in experiment [12]. Also, the growth is 53.3% in experiment [13]; 15.6% in experiment [20]; 61.4% in experiment [14]; 45.8% in [15]; 86.6% in experiment [16]; 44.4% in experiment [18]. The growth in experiment [19] is 77.7%.
Consider `COc1ccc(-c2nc3ccccn3c2-c2nnc(-c3cc(OC)c(OC)c(OC)c3)o2)cc1`, for which the growth is 72.5% in experiment [1]; 60.3% in experiment [2]; 57.3% in experiment [3]; 37.1% in [4]; 21.6% in experiment [5]; 44.8% in experiment [6]. Moreover, the growth was 60.9% in [7]; 60.3% in experiment [8]; 53.3% in experiment [9]; 66.4% in experiment [10]; 102% in experiment [11]; 51.5% in experiment [12]. For the same compound, the growth in experiment [13] was 46.9%; in experiment [20], 74.3%; in experiment [15], 64.9%; in [16], 52.8%; in experiment [17], 84.2%; in [18], 75.7%. Also, the growth in [19] was 71.6%.
As to `N=c1nc(N)ncn1-c1ccccc1`, the growth in experiment [1] is 93.1%; in experiment [2], 89.9%; in experiment [3], 108%; in experiment [4], 92.9%; in experiment [5], 106%; in experiment [6] it was 83.1%. The growth in experiment [7] is 92.4%; in experiment [8], 98%; in experiment [9], 101%; in experiment [10] it was 112%; in experiment [11] it was 93.5%; in experiment [12] it was 110%. Moreover, the growth in [13] was 96.1%; in [14], 108%; in experiment [15] it was 97.8%; in experiment [16], 96.4%; in experiment [17], 97.1%; in experiment [18] it was 106%. Further, the growth in experiment [19] was 99.1%.
In the case of `Cc1cc(Nc2ccc(Cl)cc2)nc(NCCCNc2ccnc3cc(Cl)ccc23)n1`, the growth in [1] is 51.2%; in [2] it was 102%; in experiment [3], -0.971% (active); in experiment [4], -22.6% (active); in [5], -44.9% (active); in experiment [6], -78.8% (active). Further, the growth in experiment [7] is -55.2% (active); in [8], -98.7% (active); in experiment [9] it was -91.1% (active); in experiment [10], 1.28% (active); in experiment [11] it was -53.8% (active); in experiment [12], -82.2% (active). The growth was -88.2% (active) in experiment [13]; -91.9% (active) in experiment [20]; -66.5% (active) in [14]; -68.2% (active) in experiment [15]; -100% (active) in experiment [16]; -87.5% (active) in [18]. The growth in [19] was -54.3% (active).
As for `COc1cc(-c2nnc(-c3c(-c4ccc(F)cc4)nc4ccccn34)o2)cc(OC)c1OC`, the growth in [1] is 80.8%; in experiment [2], 53.7%; in [3], 91.8%; in experiment [4] it was 62.9%; in experiment [5], 52.5%; in experiment [6], 4.71% (active). In addition, the growth in [7] was 70.7%; in experiment [8], 64.7%; in [9], 107%; in experiment [10] it was 77%; in experiment [11], 98.8%; in [12], 105%. Besides, the growth in experiment [13] is 64.6%; in experiment [20], 66.9%; in experiment [15] it was 74.6%; in experiment [16], 26.4%; in [17] it was 92.1%; in [18], 104%. Moreover, the growth in [19] is 90.6%.
On to `COc1ccc(Nc2ccnc(NCCNc3ccnc4cc(Cl)ccc34)n2)cc1`, for which the growth in [1] was 48.8%; in [2] it was 49.7%; in experiment [3] it was 64.7%; in experiment [4], 74.6%; in [5], 47.4%; in [6] it was 43.9%. Also, the growth in experiment [7] is 47%; in experiment [8], 59.4%; in [9] it was 38.8%; in experiment [10], 61.4%; in experiment [11] it was 3.54% (active); in experiment [12], -1.18% (active). The growth was 37.3% in [13]; 55.7% in [20]; 54.5% in experiment [14]; 46.1% in [15]; -14.4% (active) in experiment [16]; -16.6% (active) in [18]. The growth in [19] is 36.8%.
